From PubChem BioAssay (Tox21)
Inconclusive results are not listed. Calls of active or inactive are those of the source. Unless noted, calls come from the whole dose curve.

Experiments:
[1] = Nuclear factor erythroid 2-related factor 2/antioxidant responsive element (Nrf2/ARE) small molecule agonists: luciferase reporter gene qHTS assay in human keratinocytes (AID 1919969); note: nearly all actives have a fitted effect of over 35% in size; note: potency is the fitted concentration of half-maximal effect
[2] = biological target: Gonadotropin-releasing hormone receptor (Homo sapiens) (UniProt P30968); assay: Human gonadotropin-releasing hormone receptor (GnRHR) small molecule agonists, calcium flux assay in GnRHR-HEK293 cells (AID 1920063); note: nearly all actives have a fitted effect of over 35% in size
Method in brief: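 HEK293 cells stably expressing human GnRHR were dye-loaded for 1 h at 37 C. Compound was added in agonist mode and fluorescence (Ex/Em 480/540) recorded kinetically for 3 min. Fifteen concentrations, triplicates.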

[3] = biological target: KiSS-1 receptor (Homo sapiens) (UniProt Q969F8); assay: Human kisspeptin (KISS1R) small molecule agonists, calcium flux assay in KISS1R-HEK293 cells (AID 1920064; active = well fitted activation curve with a large enough effect in the repeat runs)
Method in brief: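 HEK293 cells stably expressing human KISS1R were loaded with calcium dye for 1 h at 37 C, then given compound; fluorescence (Ex/Em 480/540) was read kinetically for 3 min. Fifteen concentrations, triplicate.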

[4] = G protein-coupled receptor (GPCR) small molecule agonists, calcium flux assay: HEK293 wild type cell line counter screen (AID 1920065)
Method in brief: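 Wild-type HEK293 cells plated 18 h, loaded with calcium dye 1 h at 37 C, then compounds added in agonist mode (ATP as positive control). Kinetic fluorescence Ex/Em 480/540 recorded 3 min at 1 sec intervals; 15 concentrations, triplicate.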

[5] = p53 small molecule agonists, cell-based qHTS assay with human liver microsomes (AID 1963577);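 note: p53 response element beta-lactamase reporter cells with liver microsomes plus NADPH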
Method in brief: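 p53RE-bla cells; 5 h settle, 37 C/5% CO2; cpd + HLM 0.5 mg/mL + NADPH 0.5 mg/mL (final); 16 h 37 C; LiveBLAzer 2 h RT dark; fluorescence readout.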

[6] = p53 small molecule agonists, cell-based qHTS assay with human liver microsomes: qHTS cell viability counter screen (AID 1963579); note: nearly all actives have a fitted effect of over 45% in size
Method in brief: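 Luminescent CellTiter-Glo read-out, 30 min at room temperature, gauged cytotoxicity in p53RE-bla cells exposed 16 h at 37 C to DMSO-dissolved compounds with metabolic activation by human liver microsomes and NADPH, each 0.5 mg/mL final.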

[7] = p53 small molecule agonists, cell-based qHTS assay with rat liver microsomes: qHTS cell viability counter screen (AID 1963580); note: nearly all actives have a fitted effect of over 45% in size
Method in brief: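 HCT-116 p53RE-bla, 4,000 cells/well, 5 h pre-incubation; cpd + rat liver microsomes 0.5 mg/mL + NADPH 0.5 mg/mL (final); 16 h, 37 C; CellTiter-Glo, 30 min RT; luminescence.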

[8] = p53 small molecule agonists, cell-based qHTS assay: qHTS cell viability counter screen (AID 1963581); note: nearly all actives have a fitted effect of over 45% in size
Method in brief: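 p53RE-bla HCT-116 cells, compounds added 5 h after plating and incubated 16 h at 37 C. Cytotoxicity measured in the same wells as intracellular ATP by CellTiter-Glo luminescence after 30 min at room temperature.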

[9] = cAMP Responsive Elements (CRE) small molecule agonists, cell-based qHTS assay (AID 1963590)
Method in brief: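 CRE-bla HEK 293T cells, 2,000/well in DMEM with 10% dialyzed FBS and 25 mM HEPES, pre-incubated 18 h at 37 C, then exposed to compound 3 h at 37 C. Beta-lactamase reporter read with LiveBLAzer B/G FRET substrate after 2 h at room temperature.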

[10] = cAMP Responsive Elements (CRE) small molecule antagonists, cell-based qHTS assay (AID 1963591; active = well fitted inhibition curve with a large enough effect in the signal ratio in the repeat runs, not every such curve was filed as active; the % refers to the signal ratio)
Method in brief: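 CRE-bla HEK293T cells plated 18 h, then given compound plus NKH477 at 0.25 uM final for 3 h at 37C. Beta-lactamase reporter read with LiveBLAzer B/G FRET substrate after 2 h at room temperature.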

[11] = biological target: Beta-2 adrenergic receptor (Homo sapiens) (UniProt P07550); assay: Adrenergic beta2 receptor (ADRB2) small molecule antagonists, cell-based qHTS assay (AID 1963592); note: series mostly up to about 92 µM; nearly all actives have a fitted effect of over 50% in size
Method in brief: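 Cells (CHO, stable ADRB2 overexpression) incubated 18-20hr at 37C; compounds added from DMSO; agonist mix (1nM isoproterenol, 100uM IBMX, 25uM Ro-20-1724) added; 0.5hr RT; d2-cAMP and anti-cAMP-cryptate added; 1hr RT; 665/615 nm read.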

[12] = biological target: D(2) dopamine receptor (Homo sapiens) (UniProt P14416); assay: Dopamine D2 receptor (DRD2) small molecule antagonists, cell-based qHTS assay (AID 1963595; active = well fitted inhibition curve with a large enough effect in the signal ratio in the repeat runs, with a control signal flat; the % refers to the signal ratio)
Method in brief: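 Cells were plated and grown for 24 h at 37 °C. Ro20-1724 (0.1 mM final) went in first, then compound for 10 min. NKH477 (200 nM) with quinpirole (12 nM) followed for 30 min at RT, then HTRF detection reagents for 1 h.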

[13] = p53 small molecule agonists, cell-based qHTS assay with rat liver microsomes (AID 1963578)
Method in brief: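 Rat liver microsome activation: microsomes 0.5 mg/mL, NADPH 0.5 mg/mL final; p53RE-bla cells, 16 h 37 C; LiveBLAzer readout, 2 h RT dark.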

[14] = p53 small molecule agonists, cell-based qHTS assay (AID 1963582; active = well fitted activation curve with a large enough effect in the signal ratio in the repeat runs, not every such curve was filed as active; the % refers to the signal ratio)
Method in brief: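 p53RE-bla reporter cells, compounds added in DMSO after 5 h plating, incubated 16 h at 37 C. Beta-lactamase read via 2 h room-temperature LiveBLAzer B/G FRET substrate, fluorescence intensity.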

[15] = biological target: 5-hydroxytryptamine receptor 2A (Homo sapiens) (UniProt P28223); assay: 5-hydroxytryptamine receptor 2A (HTR2A) small molecule antagonists, cell-based qHTS assay (AID 1963586); note: nearly all actives have a fitted effect of over 45% in size
Method in brief: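 Antagonist-mode intracellular calcium assay: DOI (4 nM) added after 5 min compound pre-incubation at room temperature to dye-loaded HTR2A-CHO cells. Fluorescence followed for 3 min, sampled every second.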

[16] = biological target: 5-hydroxytryptamine receptor 2A (Homo sapiens) (UniProt P28223); assay: 5-hydroxytryptamine receptor 2A (HTR2A) small molecule agonists, cell-based qHTS assay (AID 1963587); note: nearly all actives have a fitted effect of over 30% in size
Method in brief: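 Kinetic calcium-flux fluorescence (2 min, 1 sec intervals) after compound addition in agonist mode. HTR2A-CHO cells were cultured 18 h, then dye-loaded 1 h at 37 C.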

[17] = biological target: Muscarinic acetylcholine receptor M1 (Homo sapiens) (UniProt P11229); assay: Cholinergic receptor muscarinic 1 (CHRM1) small molecule antagonists, cell-based qHTS assay (AID 1963588); note: nearly all actives have a fitted effect of over 40% in size
Method in brief: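 CHRM1-CHO calcium-flux assay, antagonist mode. Cells were seeded 18 h, dye-loaded 1 h at 37 C and given compound for 5 min at RT, then acetylcholine was added at 50nM. FDSS fluorescence was read 3 min; 15 concentrations, three runs.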

[18] = biological target: Muscarinic acetylcholine receptor M1 (Homo sapiens) (UniProt P11229); assay: Cholinergic receptor muscarinic 1 (CHRM1) small molecule agonists, cell-based qHTS assay (AID 1963589); note: nearly all actives have a fitted effect of over 35% in size
Method in brief: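 CHO cells stably expressing human CHRM1 were loaded with calcium dye for 1 h at 37 C, then compound was added in agonist mode. Intracellular calcium fluorescence was followed kinetically at 1 s intervals. Fifteen concentrations were tested in three independent runs.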

[19] = biological target: Beta-2 adrenergic receptor (Homo sapiens) (UniProt P07550); assay: Adrenergic beta2 receptor (ADRB2) small molecule agonists, cell-based qHTS assay (AID 1963593);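 note: CHO cells stably overexpressing human ADRB2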
Method in brief: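 CHO cells stably over-expressing ADRB2 were plated overnight at 37C, then dosed with compounds plus a stimulation mix containing 100uM IBMX and 25uM Ro-20-1724 for 0.5hr at room temperature. cAMP was measured by HTRF competition, 1hr.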

[20] = biological target: D(2) dopamine receptor (Homo sapiens) (UniProt P14416); assay: Dopamine D2 receptor (DRD2) small molecule agonists, cell-based qHTS assay (AID 1963594); note: nearly all actives have a fitted effect of over 35% in size
Method in brief: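 cAMP accumulation in DRD2-HEK293 cells measured by HTRF after 1 h detection; compounds added 10 min before NKH477 (200nM […]) forskolin-analogue stimulation, 30 min at room temperature, with Ro20-1724 present at 0.1 mM final.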
% is set by controls: 0 for no effect and ±100 for the full control effect.

Sequence of D(2) dopamine receptor (Homo sapiens) (P14416 whole entry, looked up): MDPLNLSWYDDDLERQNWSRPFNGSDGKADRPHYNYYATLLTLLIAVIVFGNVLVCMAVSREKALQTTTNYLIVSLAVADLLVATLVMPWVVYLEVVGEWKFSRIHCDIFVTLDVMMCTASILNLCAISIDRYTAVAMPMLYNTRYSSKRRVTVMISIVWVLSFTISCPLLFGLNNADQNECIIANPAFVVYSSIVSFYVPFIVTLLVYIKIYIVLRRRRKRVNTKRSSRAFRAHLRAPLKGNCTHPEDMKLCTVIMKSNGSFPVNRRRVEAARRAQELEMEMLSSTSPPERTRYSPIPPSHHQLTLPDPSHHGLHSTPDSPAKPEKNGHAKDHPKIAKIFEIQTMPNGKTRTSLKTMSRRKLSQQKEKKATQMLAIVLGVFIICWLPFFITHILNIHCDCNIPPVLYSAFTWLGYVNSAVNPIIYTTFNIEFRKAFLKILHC
Sequence of Beta-2 adrenergic receptor (Homo sapiens) (P07550 whole entry, looked up): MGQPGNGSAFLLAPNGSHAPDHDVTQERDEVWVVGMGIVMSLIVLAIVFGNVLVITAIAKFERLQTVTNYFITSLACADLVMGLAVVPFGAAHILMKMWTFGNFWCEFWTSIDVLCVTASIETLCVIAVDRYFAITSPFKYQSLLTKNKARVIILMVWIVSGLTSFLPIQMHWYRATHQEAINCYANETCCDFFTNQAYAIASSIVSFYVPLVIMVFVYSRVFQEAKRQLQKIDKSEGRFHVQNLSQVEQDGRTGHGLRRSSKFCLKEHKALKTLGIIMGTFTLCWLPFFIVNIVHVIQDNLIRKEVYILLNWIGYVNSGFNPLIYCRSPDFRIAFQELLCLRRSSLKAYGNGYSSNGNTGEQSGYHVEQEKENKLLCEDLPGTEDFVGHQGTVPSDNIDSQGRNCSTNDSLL
Sequence of Gonadotropin-releasing hormone receptor (Homo sapiens) (P30968 whole entry, looked up): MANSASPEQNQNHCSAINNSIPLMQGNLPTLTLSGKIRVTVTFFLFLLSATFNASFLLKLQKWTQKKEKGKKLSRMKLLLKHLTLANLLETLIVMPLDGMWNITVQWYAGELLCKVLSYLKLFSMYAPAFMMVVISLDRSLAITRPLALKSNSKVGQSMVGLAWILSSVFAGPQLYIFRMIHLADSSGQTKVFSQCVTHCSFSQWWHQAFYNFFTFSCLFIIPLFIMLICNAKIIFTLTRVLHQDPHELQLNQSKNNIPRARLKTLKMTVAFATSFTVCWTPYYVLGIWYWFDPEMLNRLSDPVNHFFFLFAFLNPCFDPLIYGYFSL
Sequence of 5-hydroxytryptamine receptor 2A (Homo sapiens) (P28223 whole entry, looked up): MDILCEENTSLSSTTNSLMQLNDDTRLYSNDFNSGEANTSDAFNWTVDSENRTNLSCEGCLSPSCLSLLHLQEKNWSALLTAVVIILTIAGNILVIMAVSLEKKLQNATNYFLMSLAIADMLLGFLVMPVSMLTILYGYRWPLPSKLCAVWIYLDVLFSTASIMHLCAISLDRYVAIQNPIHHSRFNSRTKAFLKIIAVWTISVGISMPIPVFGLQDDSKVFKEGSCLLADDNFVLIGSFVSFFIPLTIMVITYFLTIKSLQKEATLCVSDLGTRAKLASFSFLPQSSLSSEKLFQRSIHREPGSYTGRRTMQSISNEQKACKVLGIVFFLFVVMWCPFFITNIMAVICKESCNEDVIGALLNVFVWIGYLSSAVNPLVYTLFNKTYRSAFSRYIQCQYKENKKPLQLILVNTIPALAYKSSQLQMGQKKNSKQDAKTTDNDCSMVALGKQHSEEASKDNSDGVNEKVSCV
Sequence of Muscarinic acetylcholine receptor M1 (Homo sapiens) (P11229 whole entry, looked up): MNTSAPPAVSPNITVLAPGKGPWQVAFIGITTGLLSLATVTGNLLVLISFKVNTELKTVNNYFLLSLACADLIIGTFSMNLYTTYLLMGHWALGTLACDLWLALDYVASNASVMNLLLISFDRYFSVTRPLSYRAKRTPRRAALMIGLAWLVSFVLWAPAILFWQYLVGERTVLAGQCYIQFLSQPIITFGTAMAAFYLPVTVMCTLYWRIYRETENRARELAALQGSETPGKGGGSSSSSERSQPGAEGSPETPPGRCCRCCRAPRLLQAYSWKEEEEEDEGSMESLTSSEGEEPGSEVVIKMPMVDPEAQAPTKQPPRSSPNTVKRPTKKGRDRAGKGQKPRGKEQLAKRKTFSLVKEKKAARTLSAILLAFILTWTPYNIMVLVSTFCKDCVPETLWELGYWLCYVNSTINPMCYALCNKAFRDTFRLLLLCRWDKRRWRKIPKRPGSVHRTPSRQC
Sequence of KiSS-1 receptor (Homo sapiens) (Q969F8 whole entry, looked up): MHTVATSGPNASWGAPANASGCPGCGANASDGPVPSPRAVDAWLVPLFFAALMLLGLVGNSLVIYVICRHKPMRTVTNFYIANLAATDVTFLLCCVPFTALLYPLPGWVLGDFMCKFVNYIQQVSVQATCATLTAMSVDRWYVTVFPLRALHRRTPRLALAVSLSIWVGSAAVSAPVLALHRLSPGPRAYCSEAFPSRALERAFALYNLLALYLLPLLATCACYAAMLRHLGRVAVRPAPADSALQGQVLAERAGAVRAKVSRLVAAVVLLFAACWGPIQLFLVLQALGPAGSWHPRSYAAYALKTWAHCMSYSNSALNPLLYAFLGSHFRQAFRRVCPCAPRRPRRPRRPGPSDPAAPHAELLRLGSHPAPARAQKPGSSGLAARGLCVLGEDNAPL

Fc1ccc([C@@H]2CCNC[C@H]2COc2ccc3c(c2)OCO3)cc1
inactive: Potency [1] | Potency [2] | outcome [3] | outcome [4] | Potency [5] | Potency [6] | Potency [7] | Potency [8] | Potency [9] | Potency [10] | Potency [11] | Potency [12]

CCOc1cc(OCC)c(C(=O)CCC(=O)O)cc1OCC
inactive: Potency [1] | Potency [2] | outcome [3] | outcome [4] | Potency [5] | Potency [13] | Potency [7] | Potency [8] | Potency [14] | Potency [15] | Potency [16] | Potency [17] | Potency [18] | Potency [11] | Potency [19] | Potency [20] | Potency [12]

C/C(=N\[Si](C)(C)C)O[Si](C)(C)C
inactive: Potency [1] | Potency [2] | outcome [3] | outcome [4] | Potency [13] | Potency [6] | Potency [7] | Potency [8] | Potency [14] | Potency [15] | Potency [16] | Potency [17] | Potency [18] | Potency [9] | Potency [11] | Potency [20] | Potency [12]

NC[C@H]1O[C@H](O[C@H]2[C@H](O[C@@H]3O[C@H](CO)[C@@H](O)[C@H]3O)C(O)[C@H](N)C[C@@H]2N)[C@H](N)[C@@H](O)[C@@H]1O (stereo partly drawn)
inactive: activity, positive = activation [1] -8.73% [at 8.39 µM] | activity change [2] -0.504% [at 5.22 µM, stronger effect = higher value] | activation [3] -0.532% [at 6.97 µM] | activation [4] -0.0987% [at 5.23 µM] | activation [5] 0.817% [at 5.99 µM] | activity change, negative = cytotoxicity [6] 26.1% [at 5.99 µM] | activity change, negative = cytotoxicity [7] 1.61% [at 5.99 µM] | activity change, negative = cytotoxicity [8] 0.386% [at 5.99 µM] | activation [14] -3.27% [at 5.99 µM] | activity, negative = inhibition [15] 2.42% [at 5.62 µM] | activation [16] -4.1% [at 7.02 µM] | activity, negative = inhibition [17] 1.47% [at 5.58 µM] | activation [9] 4.47% [at 8.39 µM] | activity change, negative = inhibition [11] 7.44% [at 8.39 µM] | activity change, negative = inhibition [12] -1.87% [at 8.38 µM]

CC(C)(C)NSc1nc2ccccc2s1
inactive: Potency [2] | outcome [3] | outcome [4] | Potency [6] | Potency [7] | Potency [14] | Potency [15] | Potency [16] | Potency [17] | Potency [18] | Potency [10] | Potency [11] | Potency [20] | Potency [12]
active: Potency [1] 24.8 µM

C[C@@]12C(=O)OC(=O)[C@]1(C)C1CCC2O1
inactive: Potency [1] | Potency [2] | outcome [3] | outcome [4] | Potency [5] | Potency [6] | Potency [11] | Potency [19] | Potency [20] | Potency [12]

CC(=O)Nc1ccc(C)c(Cl)c1
inactive: Potency [1] | Potency [2] | outcome [3] | outcome [4] | Potency [13] | Potency [6] | Potency [7] | Potency [8] | Potency [14] | Potency [16] | Potency [17] | Potency [18] | Potency [9] | Potency [10] | Potency [11] | Potency [20] | Potency [12]

COCCO
inactive: Potency [1] | Potency [2] | outcome [3] | outcome [4] | Potency [5] | Potency [13] | Potency [15] | Potency [16] | Potency [17] | Potency [18] | Potency [9] | Potency [10] | Potency [19] | Potency [20] | Potency [12]

CCOc1ccccc1N
inactive: Potency [1] | Potency [2] | outcome [3] | outcome [4] | Potency [5] | Potency [13] | Potency [7] | Potency [8] | Potency [14] | Potency [16] | Potency [17] | Potency [18] | Potency [11] | Potency [20] | Potency [12]
